# Where a name gives a salt, the structure may show the parent alone.
# System: Saccharomyces cerevisiae BY4741 SeMeCo community
# Test: z-score of subpopulation abundance vs DMSO median, subpopulation auxotrophic for HUM; higher = larger share of this subpopulation than in DMSO controls
# Conditions: 10 µM; 24 h; SM minimal medium; subpopulation (auxotrophy): HUM
# Description: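 Fluorescent four-plasmid SeMeCo (self-establishing metabolically cooperating S. cerevisiae BY4741 community; plasmids pH-mRuby2, pL-mWasabi, pU-eCFP, pM-TagRFP657) was grown 24 h in minimal SM medium with each Selleck FDA-approved drug at 10 µM in 384-well plates. Cells were fixed and imaged by high-content confocal microscopy. For each auxotrophic subpopulation (and the prototroph), a z-score gives the deviation from the DMSO vehicle-control population median.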
row,Compound,z-score of subpopulation abundance
1,CCN(C)C(=O)Oc1cccc([C@H](C)N(C)C)c1 [Rivastigmine Tartrate],-0.85
2,C#C[C@]1(O)C=C[C@H]2[C@@H]3CCC4=CC(=O)CC[C@@H]4[C@H]3CC[C@@]21CC [Gestodene],-0.17
3,COc1ccc(C(CN(C)C)C2(O)CCCCC2)cc1 (stereo not given) [Venlafaxine HCl],0.07
4,C=C(C)[C@H]1Cc2c(ccc3c2O[C@@H]2COc4cc(OC)c(OC)cc4[C@@H]2C3=O)O1 [Rotenone (Barbasco)],0.94
5,CC1(C)SC2C(N)C(=O)N2C1C(=O)O (stereo not given) [6-Aminopenicillanic acid],0.65
6,CCC1=C[C@H]2CN3CCc4c([nH]c5ccccc45)[C@](C(=O)OC)(C2)[C@H]13 [Catharanthine],0.29
7,CCN1CC2(OC(=O)c3ccccc3NC(C)=O)CCC(OC)C34C1C(CC23)C1(O)CC(OC)C2CC4C1(O)C2OC (stereo not given) [Lappaconitine],0.34
8,COc1cc2c(cc1OC)C1CC(=O)C(CC(C)C)CN1CC2 (stereo not given) [Tetrabenazine (Xenazine)],-0.9
9,CN1c2ccccc2C(NCCCCCCC(=O)O)c2ccc(Cl)cc2S1(=O)=O (stereo not given) [Tianeptine sodium],-0.16
10,CC[C@@H](C(N)=O)N1CCCC1=O [Levetiracetam],-0.12
11,O=c1cccc2n1C[C@@H]1CNC[C@H]2C1 [Cytisine],-0.61
12,O=C(O[C@H]1C[N+]2(CCCOc3ccccc3)CCC1CC2)C(O)(c1cccs1)c1cccs1 [Aclidinium Bromide],0.22
13,CN(C)C(=O)Oc1cccc([N+](C)(C)C)c1 [Neostigmine Bromide],-0.37
14,CN(C)[C@@H]1C(=O)C(C(N)=O)=C(O)[C@@]2(O)C(=O)C3=C(O)c4c(O)cccc4[C@@](C)(O)[C@H]3[C@H](O)[C@@H]12 [Oxytetracycline Dihydrate],-0.79
15,CCN(CC)CCOC(=O)C(O)(c1ccccc1)c1ccccc1 [Benactyzine hydrochloride],0.98
16,C=CN1CCCC1=O.II [Povidone iodine],1.77
17,C=CCN1C[C@H](C(=O)N(CCCN(C)C)C(=O)NCC)C[C@@H]2c3cccc4[nH]cc(c34)C[C@H]21 [Cabergoline],-0.37
18,C[C@@H]1O[C@@H](O[C@H]2C[C@@H](O)[C@]3(CO)[C@H]4[C@H](O)C[C@]5(C)[C@@H](C6=CC(=O)OC6)CC[C@]5(O)[C@@H]4CC[C@]3(O)C2)[C@H](O)[C@H](O)[C@H]1O [Ouabain],-0.49
19,CC(C)=CCOc1c2occc2cc2ccc(=O)oc12 [Imperatorin],-1.03
20,O=c1[nH]c2ccccc2n1CCCN1CCC(n2c(=O)[nH]c3cc(Cl)ccc32)CC1 [Domperidone],0.44

row,Compound,z-score of subpopulation abundance
1,Cn1cc(C2=C(c3cn(C4CCN(Cc5ccccn5)CC4)c4ccccc34)C(=O)NC2=O)c2ccccc21,-0.32
2,CN[C@@H]1[C@@H](O)[C@@H](O[C@@H]2[C@@H](O)[C@H](O[C@H]3O[C@H](CN)CC[C@H]3N)[C@@H](N)C[C@H]2N)OC[C@]1(C)O.CN[C@@H]1[C@@H](O)[C@@H](O[C@@H]2[C@@H](O)[C@H](O[C@H]3O[C@H]([C@@H](C)N)CC[C@H]3N)[C@@H](N)C[C@H]2N)OC[C@]1(C)O.CN[C@@H]1[C@@H](O)[C@@H](O[C@@H]2[C@@H](O)[C@H](O[C@H]3O[C@H]([C@@H](C)NC)CC[C@H]3N)[C@@H](N)C[C@H]2N)OC[C@]1(C)O [Gentamicin Sulfate],-0.69
3,N[C@@H]1C[C@H]1c1ccccc1 [Tranylcypromine (2-PCPA) HCl],-0.57
4,CN(C)[C@@H]1C(=O)C(C(N)=O)=C(O)[C@@]2(O)C(=O)C3=C(O)c4c(O)cccc4[C@@](C)(O)[C@H]3C[C@@H]12 [Tetracycline HCl],0.07
5,CCCN1C[C@H](CSC)C[C@@H]2c3cccc4[nH]cc(c34)C[C@H]21 [Pergolide Mesylate],-0.74
6,CC[C@H]1[C@@H]2C[C@H]3[C@@H]4N(C)c5ccccc5[C@]45C[C@@H]([C@@H]2[C@H]5O)N3[C@@H]1O [Ajmaline],-0.48
7,NC(=O)CN1CCCC1=O [Piracetam],1.72
8,CC[C@H]1CN2CC[C@]3(C(=O)Nc4ccccc43)[C@@H]2C[C@@H]1/C(=C\OC)C(=O)OC [Rhynchophylline],0.73
9,N#Cc1nn(-c2c(Cl)cc(C(F)(F)F)cc2Cl)c(N)c1[S+]([O-])C(F)(F)F (stereo not given) [Fipronil],-0.76
10,C=CC[C@]1(O)CC[C@H]2[C@@H]3CCC4=CC(=O)CCC4=C3C=C[C@@]21C [Altrenogest],-0.44
11,CC(=O)OCC1=C(C(=O)O)N2C(=O)C(N)C2SC1 (stereo not given) [7-Aminocephalosporanic acid],0.03
12,C[CH2][Hg][S]c1ccccc1C(=O)[O-].[Na+] [Thimerosal],14.9
13,C[N+](C)(C)CCCCCCCCCC[N+](C)(C)C [Decamethonium Bromide],0.18
14,COc1ccc2c(c1)[C@]13CCCC[C@@H]1[C@H](C2)N(C)CC3 [Dextromethorphan hydrobromide hydrate],0.2
15,CN1[C@@H]2C[C@@H](OC(=O)[C@H](CO)c3ccccc3)C[C@H]1[C@@H]1O[C@@H]12 [Scopolamine HBr trihydrate],-0.05
16,Nc1nc(N)nc(NC2CC2)n1 [Cyromazine],-0.23
17,CCCCCCCCCCCCCCCC[n+]1ccccc1 [Cetylpyridinium Chloride],20.2
18,Nc1ccncc1 [4-Aminopyridine],-0.37
19,"NCC(O)c1ccc(O)cc1 (racemic) [(+,-)-Octopamine HCl]",-0.21
20,CN1[C@@H]2C[C@@H](OC(=O)[C@H](CO)c3ccccc3)C[C@H]1[C@@H]1O[C@@H]12 [Scopolamine HBr],-0.97

# From the supplement of paper PMC8975748
